# Where “and” joins values, the source holds several entries; their conditions need not be identical. Identical values can stand only once. Some compounds were tested as several samples or in several runs, with calls that do not always agree. Calls of active or inactive are those of the source. How the source made its calls: active means hit-call score of the fitted dose curve at least 0.9, where 1 is the maximum; inactive means score below 0.9.
# What was measured:
# [1] = ATG_GLI_CIS: Attagene CIS-FACTORIAL HepG2 Assay for human Zinc Finger Protein GLI1 (AID 2282945); settings: HepG2, Attagene cis-factorial reporter mRNA, GLI element; actives raise or lower the signal
# Procedure, shortened: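 Bidirectional curve fits relative to DMSO, using reporter mRNA levels from RT-PCR plus capillary electrophoresis. Cells were HepG2 transiently carrying cis-regulated reporter constructs, harvested 24 h after dosing.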
# [2] = ATG_GRE_CIS: Attagene CIS-FACTORIAL HepG2 Assay for human Glucocorticoid Response Elements (GRE) (AID 2282947); settings: HepG2 GRE cis-reporter, Attagene multiplex mRNA; actives raise or lower the signal
# Procedure, shortened: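 Assay uses human hepatoma HepG2 cells transfected with cis-promoter reporter units, exposed 24 h. mRNA from reporters detected by RT-PCR plus capillary electrophoresis; DMSO serves as negative control and baseline.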
# [3] = ATG_ISRE_CIS: Attagene CIS-FACTORIAL HepG2 Assay for human Interferon Regulatory Factor 1 (IRF1) binding to an Interferon-Stimulated Response Element (ISRE) (AID 2282948); settings: HepG2 ISRE cis-reporter (Attagene), mRNA transcription readout; actives raise or lower the signal
# Procedure, shortened: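 HepG2 cells transiently transfected with multiplexed cis-promoter reporter units; after 24 h compound exposure, reporter mRNA quantified by RT-PCR, FAM labelling, HpaI digestion and capillary electrophoresis. Bidirectional fit versus DMSO baseline.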
# [4] = ATG_M_32_CIS: Attagene CIS-FACTORIAL HepG2 Assay for M32 Transcription Factor (Internal Marker) (AID 2282949); settings: HepG2 Attagene cis-factorial M32 reporter, mRNA; actives raise or lower the signal;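 further: background control marker of the multiplexed CIS panel rather than a real target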
# Procedure, shortened: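 Following 24 h chemical exposure of HepG2 cells transiently expressing cis-promoter reporter constructs, reporter transcript levels were determined by RT-PCR with fluorescent labelling and capillary electrophoresis, then fitted bidirectionally against DMSO.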
# [5] = ATG_M_06_CIS: Attagene CIS-FACTORIAL HepG2 Assay for M06 Transcription Factor (Internal Marker) (AID 2282950); settings: HepG2 Attagene CIS-FACTORIAL M06 internal marker reporter; actives raise or lower the signal
# Procedure, shortened: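 Measured 24 h post-dosing in transiently transfected HepG2 cells, this internal-marker endpoint reports reporter mRNA via RT-PCR with fluorescent primer extension and capillary electrophoresis. DMSO served as negative control and baseline for bidirectional fitting.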
# [6] = molecular target: Hypoxia-inducible factor 1-alpha (Homo sapiens) (UniProt Q16665); assay: ATG_HIF1a_CIS: Attagene CIS-FACTORIAL HepG2 Assay for human Hypoxia Inducible Factor 1 (HIF1A) (AID 2282951); settings: HepG2 Attagene cis-factorial HIF1a reporter transcription; actives raise or lower the signal
# Procedure, shortened: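 In this multiplexed cell assay, HepG2 cells bearing transfected cis reporters are dosed for 24 h and reporter mRNA is read by RT-PCR plus capillary electrophoresis; signal increases and decreases are both scored against DMSO.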
# [7] = molecular target: Heat shock factor protein 1 (Homo sapiens) (UniProt Q00613); assay: ATG_HSE_CIS: Attagene CIS-FACTORIAL HepG2 Assay for human Heat Shock Transcription Factor 1 (HSE) (AID 2282953); settings: HepG2 HSE cis-reporter, Attagene RNA transcription; actives raise or lower the signal
# Procedure, shortened: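 Reporter mRNA induction in HepG2 is measured 24 h after dosing, using transiently transfected multiplexed cis-regulated reporter units. Signal comes from capillary electrophoresis of labelled RT-PCR products, with DMSO as negative control.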
# [8] = ATG_PBREM_CIS: Attagene CIS-FACTORIAL HepG2 Assay for human Phenobarbital-responsive Enhancer Module (PBREM) (AID 2282955); settings: HepG2 PBREM cis-reporter, Attagene multiplexed transcription; actives raise or lower the signal
# Procedure, shortened: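 After a 24 h incubation with test chemical, transfected HepG2 cells yield total RNA; reporter-specific RT-PCR products are fluorescently labelled, HpaI-digested and resolved by capillary electrophoresis against ROX size standards.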
# [9] = molecular target: Paired box protein Pax-6 (Homo sapiens) (UniProt P26367); assay: ATG_Pax6_CIS: Attagene CIS-FACTORIAL HepG2 Assay for human Paired Box 6 (PAX6) (AID 2282956); settings: HepG2 CIS-FACTORIAL PAX6 reporter transcription, RNA readout; actives raise or lower the signal
# Procedure, shortened: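 HepG2 cells transiently transfected with multiplexed cis-promoter reporter units (endogenous TF activity) were dosed for 24 h. Reporter mRNA was quantified by RT-PCR, 6-FAM labeling, HpaI digestion and capillary electrophoresis; bidirectional fitting versus DMSO baseline.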
# [10] = ATG_PXRE_CIS: Attagene CIS-FACTORIAL HepG2 Assay for human Pregnane X Receptor Element (PXRE) (AID 2282957); settings: HepG2 Attagene CIS-FACTORIAL PXRE reporter, mRNA; actives raise or lower the signal
# Procedure, shortened: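 HepG2 cells transiently transfected with cis-regulated multiple reporter transcription units; endogenous factor activity measured as reporter mRNA 24 h after dosing. RT-PCR, fluorescent primer extension, HpaI digestion, capillary electrophoresis; bidirectional fit versus DMSO baseline.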
# [11] = ATG_RORE_CIS: Attagene CIS-FACTORIAL HepG2 Assay for human RAR-related Orphan Receptor Element (RORE) (AID 2282959); settings: HepG2 Attagene cis-factorial RORE reporter, mRNA; actives raise or lower the signal
# Procedure, shortened: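 Fluorescence intensity of reporter-specific cDNA fragments, separated by capillary electrophoresis, gives the signal. Source: HepG2 liver cells transiently transfected with cis-element reporters and exposed 24 h; DMSO-normalized bidirectional fit.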
# [12] = ATG_Sox_CIS: Attagene CIS-FACTORIAL HepG2 Assay for human SRY-box transcription factor (SOX) (AID 2282960); settings: HepG2 Attagene cis-factorial SOX reporter, mRNA; actives raise or lower the signal
# Procedure, shortened: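 After 24 h of chemical treatment, transfected HepG2 reporter cells are lysed for total RNA. Transcript levels come from RT-PCR with labelled primer extension and capillary electrophoresis, analysed bidirectionally versus DMSO.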
# [13] = molecular target: Transcription factor Sp1 (Homo sapiens) (UniProt P08047); assay: ATG_Sp1_CIS: Attagene CIS-FACTORIAL HepG2 Assay for human Specificity Protein 1 (Sp1) (AID 2282961); settings: HepG2 Sp1 cis-reporter transcription, actives raise or lower the signal
# Procedure, shortened: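 Sp1-driven reporter mRNA, read as capillary electrophoresis fluorescence after RT-PCR, in transiently transfected HepG2 cells dosed for 24 h; signal change in either direction relative to DMSO.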
# [14] = ATG_SREBP_CIS: Attagene CIS-FACTORIAL HepG2 Assay for human Sterol Regulatory Element Binding (SREBP) (AID 2282962); settings: HepG2 Attagene cis-factorial SREBP reporter, mRNA; actives raise or lower the signal
# Procedure, shortened: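 HepG2 cells transiently transfected with multiplexed cis-element reporter units report endogenous transcription factor activity. After 24 h of chemical exposure, reporter mRNA was quantified by RT-PCR, 6-FAM labelling, HpaI digestion and capillary electrophoresis; bidirectional fits used DMSO as baseline.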
# [15] = molecular target: Signal transducer and activator of transcription 3 (Homo sapiens) (UniProt P40763); assay: ATG_STAT3_CIS: Attagene CIS-FACTORIAL HepG2 Assay for human Signal Transducer and Activator of Transcription 3 (STAT3) (AID 2282963); settings: HepG2, Attagene cis-factorial STAT3 reporter transcription; actives raise or lower the signal
# Procedure, shortened: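 After a 24 h compound incubation, total RNA from MRTU-transfected HepG2 cells was converted to cDNA and reporter sequences PCR-amplified, labelled and profiled by capillary electrophoresis. Gain and loss of signal were referenced to DMSO.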
# [16] = ATG_TA_CIS: Attagene CIS-FACTORIAL HepG2 Assay for human TA Basal Promoter (AID 2282964); settings: HepG2 Attagene CIS-factorial TA basal promoter reporter; actives raise or lower the signal
# Procedure, shortened: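 Cis-factorial format in HepG2: reporters report endogenous factors, not chimeric Gal4 fusions. After 24 h treatment, reporter transcripts were measured by RT-PCR-capillary electrophoresis fluorescence, analysed bidirectionally versus DMSO.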
# [17] = molecular target: Hepatocyte nuclear factor 6 (Homo sapiens) (UniProt Q9UBC0); assay: ATG_HNF6_CIS: Attagene CIS-FACTORIAL HepG2 Assay for human Hepatocyte Nuclear Factor 6 (HNF6) (AID 2282952); settings: HepG2 Attagene cis-factorial HNF6 reporter transcription; actives raise or lower the signal
# Procedure, shortened: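 HepG2 cells transiently transfected with cis-element-driven multiple reporter transcription units, dosed 24 h; reporter mRNA quantified by RT-PCR, FAM primer extension, HpaI digestion and capillary electrophoresis; bidirectional fit versus DMSO baseline.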
# [18] = ATG_PPRE_CIS: Attagene CIS-FACTORIAL HepG2 Assay for human Peroxisome Proliferator-activated Response Element (PPRE) (AID 2282958); settings: HepG2 PPRE cis-element reporter, Attagene transcription factor profiling; actives raise or lower the signal
# Procedure, shortened: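 Multiplexed reporter transcription units under cis-regulatory promoters were transfected into HepG2 cells to capture endogenous factor activity. A 24 h incubation preceded RNA isolation and fluorescent RT-PCR fragment analysis.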
# [19] = molecular target: Bile acid receptor (Homo sapiens) (UniProt Q96RI1); assay: ATG_IR1_CIS: Attagene CIS-FACTORIAL HepG2 Assay for human Nuclear Receptor Subfamily 1 Group H Member 4 (NR1H4), IR1 submotif (AID 2282946); settings: IR1 reporter transcription, actives raise or lower the signal
# Procedure, shortened: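 Cells (human HepG2) carry transiently transfected cis-promoter reporter transcription units. Compounds are incubated 24 h, total RNA is reverse-transcribed and amplified, and labelled fragments are resolved by capillary electrophoresis. Curves use DMSO as baseline.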
# [20] = ATG_MRE_CIS: Attagene CIS-FACTORIAL HepG2 Assay for human Metal Responsive Element (MRE) (AID 2282954); settings: HepG2 MRE cis-reporter transcription, Attagene multiplex; actives raise or lower the signal
# Procedure, shortened: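 After a 24 h chemical exposure, transiently transfected HepG2 cells yield RNA whose reporter sequences are amplified, FAM-labelled and sized by capillary electrophoresis. Curves are fitted bidirectionally relative to DMSO.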
# Transcription factor Sp1 (Homo sapiens), sequence (P08047 whole entry, looked up): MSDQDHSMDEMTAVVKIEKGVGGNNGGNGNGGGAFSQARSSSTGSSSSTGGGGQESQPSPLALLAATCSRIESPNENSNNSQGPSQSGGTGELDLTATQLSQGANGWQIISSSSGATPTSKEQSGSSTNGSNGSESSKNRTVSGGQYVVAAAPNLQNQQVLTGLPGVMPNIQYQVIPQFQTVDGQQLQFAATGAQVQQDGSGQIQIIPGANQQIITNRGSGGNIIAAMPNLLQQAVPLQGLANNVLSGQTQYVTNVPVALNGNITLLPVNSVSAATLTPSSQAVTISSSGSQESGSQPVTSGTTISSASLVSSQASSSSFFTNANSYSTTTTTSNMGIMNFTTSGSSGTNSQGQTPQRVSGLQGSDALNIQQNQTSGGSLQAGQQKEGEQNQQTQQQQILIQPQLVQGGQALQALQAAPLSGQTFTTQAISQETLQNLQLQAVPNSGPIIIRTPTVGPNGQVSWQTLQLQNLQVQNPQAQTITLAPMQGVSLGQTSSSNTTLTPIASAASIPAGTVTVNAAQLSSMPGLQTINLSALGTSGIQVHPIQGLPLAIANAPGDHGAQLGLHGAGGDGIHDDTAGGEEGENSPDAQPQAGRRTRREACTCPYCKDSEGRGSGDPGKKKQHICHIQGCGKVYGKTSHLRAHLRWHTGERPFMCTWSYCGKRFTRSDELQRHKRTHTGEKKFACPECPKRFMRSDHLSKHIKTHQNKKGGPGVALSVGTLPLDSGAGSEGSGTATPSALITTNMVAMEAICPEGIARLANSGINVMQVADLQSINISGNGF
# Signal transducer and activator of transcription 3 (Homo sapiens), sequence (P40763 whole entry, looked up): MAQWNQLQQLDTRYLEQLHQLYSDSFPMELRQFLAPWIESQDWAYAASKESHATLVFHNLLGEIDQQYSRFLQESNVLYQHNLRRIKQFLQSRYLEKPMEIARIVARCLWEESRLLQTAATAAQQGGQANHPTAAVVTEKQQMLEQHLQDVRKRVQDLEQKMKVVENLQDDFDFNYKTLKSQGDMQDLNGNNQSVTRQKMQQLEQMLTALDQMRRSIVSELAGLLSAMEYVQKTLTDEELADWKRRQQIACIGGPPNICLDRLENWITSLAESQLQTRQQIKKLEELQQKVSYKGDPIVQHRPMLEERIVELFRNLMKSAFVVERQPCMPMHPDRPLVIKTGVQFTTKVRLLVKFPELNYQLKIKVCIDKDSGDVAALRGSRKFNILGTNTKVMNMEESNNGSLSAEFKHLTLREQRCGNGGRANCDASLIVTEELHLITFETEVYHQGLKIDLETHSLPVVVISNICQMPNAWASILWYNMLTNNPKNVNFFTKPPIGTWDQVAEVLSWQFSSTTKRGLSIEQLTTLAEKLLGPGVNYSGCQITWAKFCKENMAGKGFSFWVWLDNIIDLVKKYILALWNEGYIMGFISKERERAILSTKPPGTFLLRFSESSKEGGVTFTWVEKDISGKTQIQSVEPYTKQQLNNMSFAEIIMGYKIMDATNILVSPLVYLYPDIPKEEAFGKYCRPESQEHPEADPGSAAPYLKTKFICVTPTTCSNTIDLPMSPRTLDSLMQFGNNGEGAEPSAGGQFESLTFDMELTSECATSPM
# Hypoxia-inducible factor 1-alpha (Homo sapiens), sequence (Q16665 whole entry, looked up): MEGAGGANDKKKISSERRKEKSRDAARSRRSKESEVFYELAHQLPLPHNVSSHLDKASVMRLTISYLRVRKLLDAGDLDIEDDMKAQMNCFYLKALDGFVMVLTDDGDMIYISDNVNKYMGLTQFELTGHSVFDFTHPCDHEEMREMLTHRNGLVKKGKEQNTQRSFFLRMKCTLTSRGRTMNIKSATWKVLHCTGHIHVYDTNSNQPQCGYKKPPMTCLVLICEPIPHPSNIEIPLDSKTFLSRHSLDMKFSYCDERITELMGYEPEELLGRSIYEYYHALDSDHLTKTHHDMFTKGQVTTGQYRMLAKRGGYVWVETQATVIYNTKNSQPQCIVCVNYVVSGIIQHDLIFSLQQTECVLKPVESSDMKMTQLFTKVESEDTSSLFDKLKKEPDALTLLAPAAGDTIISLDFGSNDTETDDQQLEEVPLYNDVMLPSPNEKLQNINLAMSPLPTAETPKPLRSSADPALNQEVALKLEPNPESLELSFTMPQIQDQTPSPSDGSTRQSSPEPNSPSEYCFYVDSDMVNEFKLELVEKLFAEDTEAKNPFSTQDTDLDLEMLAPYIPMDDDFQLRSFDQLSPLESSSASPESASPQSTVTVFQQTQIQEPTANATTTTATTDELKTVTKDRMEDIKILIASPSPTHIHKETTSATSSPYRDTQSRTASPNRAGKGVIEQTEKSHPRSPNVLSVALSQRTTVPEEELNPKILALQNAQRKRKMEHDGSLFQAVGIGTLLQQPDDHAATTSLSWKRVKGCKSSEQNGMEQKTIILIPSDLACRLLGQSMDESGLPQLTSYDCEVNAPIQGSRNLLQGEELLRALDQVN
# Paired box protein Pax-6 (Homo sapiens), sequence (P26367 whole entry, looked up): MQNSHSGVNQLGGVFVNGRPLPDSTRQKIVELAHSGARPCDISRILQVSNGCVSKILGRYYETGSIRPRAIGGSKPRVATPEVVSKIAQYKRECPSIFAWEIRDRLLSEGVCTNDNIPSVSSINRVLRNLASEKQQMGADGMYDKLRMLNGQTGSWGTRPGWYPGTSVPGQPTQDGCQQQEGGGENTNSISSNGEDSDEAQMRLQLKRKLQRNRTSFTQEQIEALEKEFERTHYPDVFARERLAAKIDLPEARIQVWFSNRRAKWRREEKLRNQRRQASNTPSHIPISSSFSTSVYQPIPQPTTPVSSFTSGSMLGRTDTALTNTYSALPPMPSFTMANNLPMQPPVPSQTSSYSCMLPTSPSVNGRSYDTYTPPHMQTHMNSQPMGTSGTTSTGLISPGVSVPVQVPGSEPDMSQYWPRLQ
# Heat shock factor protein 1 (Homo sapiens), sequence (Q00613 whole entry, looked up): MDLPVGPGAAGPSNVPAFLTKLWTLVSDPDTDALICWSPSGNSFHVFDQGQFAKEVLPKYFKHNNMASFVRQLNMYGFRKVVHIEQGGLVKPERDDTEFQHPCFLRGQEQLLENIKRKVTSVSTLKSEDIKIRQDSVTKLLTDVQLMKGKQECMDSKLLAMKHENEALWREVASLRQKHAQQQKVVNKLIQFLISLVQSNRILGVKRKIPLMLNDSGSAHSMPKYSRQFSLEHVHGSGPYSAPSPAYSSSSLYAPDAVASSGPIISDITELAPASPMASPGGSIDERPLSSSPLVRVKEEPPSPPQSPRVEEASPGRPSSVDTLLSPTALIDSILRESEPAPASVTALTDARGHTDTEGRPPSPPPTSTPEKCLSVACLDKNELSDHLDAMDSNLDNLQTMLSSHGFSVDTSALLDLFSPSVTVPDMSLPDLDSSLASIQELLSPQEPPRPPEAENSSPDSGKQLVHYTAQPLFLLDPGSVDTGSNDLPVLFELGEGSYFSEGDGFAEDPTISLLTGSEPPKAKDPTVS
# Hepatocyte nuclear factor 6 (Homo sapiens), sequence (Q9UBC0 whole entry, looked up): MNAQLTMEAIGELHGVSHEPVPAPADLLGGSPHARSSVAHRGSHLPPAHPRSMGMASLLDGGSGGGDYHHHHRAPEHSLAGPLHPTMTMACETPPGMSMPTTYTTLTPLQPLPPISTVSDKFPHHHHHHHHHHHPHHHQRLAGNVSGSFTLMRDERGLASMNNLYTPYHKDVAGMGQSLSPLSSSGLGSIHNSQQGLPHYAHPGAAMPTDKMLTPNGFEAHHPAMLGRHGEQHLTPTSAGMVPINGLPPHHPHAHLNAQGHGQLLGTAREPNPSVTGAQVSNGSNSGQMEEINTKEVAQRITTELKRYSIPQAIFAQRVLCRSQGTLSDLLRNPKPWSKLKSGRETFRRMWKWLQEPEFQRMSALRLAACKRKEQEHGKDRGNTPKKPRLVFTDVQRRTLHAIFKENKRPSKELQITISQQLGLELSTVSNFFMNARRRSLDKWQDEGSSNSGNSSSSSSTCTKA
# Bile acid receptor (Homo sapiens), sequence (Q96RI1 whole entry, looked up, the tested form may be a part): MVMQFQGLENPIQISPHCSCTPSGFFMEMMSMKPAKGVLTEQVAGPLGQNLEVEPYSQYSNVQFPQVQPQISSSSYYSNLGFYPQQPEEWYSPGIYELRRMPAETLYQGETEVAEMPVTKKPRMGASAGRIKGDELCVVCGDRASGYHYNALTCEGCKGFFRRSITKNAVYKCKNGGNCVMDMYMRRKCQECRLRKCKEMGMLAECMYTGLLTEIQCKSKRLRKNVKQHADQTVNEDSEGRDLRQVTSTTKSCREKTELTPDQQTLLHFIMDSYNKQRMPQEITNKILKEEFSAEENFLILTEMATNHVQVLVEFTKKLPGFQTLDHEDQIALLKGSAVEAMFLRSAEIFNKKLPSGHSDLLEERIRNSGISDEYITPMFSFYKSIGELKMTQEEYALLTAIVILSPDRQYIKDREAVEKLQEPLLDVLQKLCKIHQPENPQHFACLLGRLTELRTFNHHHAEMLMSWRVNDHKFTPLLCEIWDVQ
smiles,measurement,setting,value
CCCCCCCCC(=O)O,outcome,[1],inactive
same,outcome,[2],inactive
same,outcome,[3],inactive
same,outcome,[4],inactive
same,outcome,[5],inactive
same,outcome,[6],inactive
same,outcome,[7],inactive
same,outcome,[8],inactive
same,outcome,[9],inactive
same,outcome,[10],inactive
same,outcome,[11],inactive
same,outcome,[12],inactive
same,outcome,[13],inactive
same,outcome,[14],inactive
same,outcome,[15],inactive
same,outcome,[16],inactive
ClC1=C(Cl)C(Cl)(Cl)C(Cl)=C1Cl,AC50,[1],11.1 µM (active) and 6.27 µM (active)
same,outcome,[2],inactive
same,AC50,[3],14.6 µM (active) and 11.1 µM (active)
same,outcome,[4],inactive
same,outcome,[5],inactive
same,outcome,[6],inactive
same,AC50,[17],8.06 µM (active)
same,outcome,[17],inactive
same,AC50,[7],8.88 µM (active) and 5.39 µM (active)
same,AC50,[8],13.5 µM (active)
same,outcome,[8],inactive
same,AC50,[9],18.4 µM (active) and 6.7 µM (active)
same,AC50,[10],16.2 µM (active) and 6.82 µM (active)
same,outcome,[18],inactive
same,outcome,[11],inactive
same,outcome,[12],inactive
same,AC50,[13],15.7 µM (active) and 7.29 µM (active)
same,AC50,[14],11.1 µM (active)
same,outcome,[14],inactive
same,AC50,[15],21.7 µM (active)
same,outcome,[15],inactive
same,outcome,[16],inactive
Cc1oc(-c2ccccc2)nc1CCOc1ccc(C[C@H](Nc2ccccc2C(=O)c2ccccc2)C(=O)O)cc1,outcome,[1],inactive
same,AC50,[19],11 µM (active)
same,outcome,[2],inactive
same,outcome,[3],inactive
same,outcome,[4],inactive
same,outcome,[5],inactive
same,AC50,[6],17.6 µM (active)
same,AC50,[7],17.6 µM (active)
same,AC50,[20],20.8 µM (active)
same,AC50,[9],14.4 µM (active)
same,outcome,[10],inactive
same,outcome,[11],inactive
same,outcome,[12],inactive
same,outcome,[13],inactive
same,outcome,[14],inactive
same,outcome,[15],inactive
same,outcome,[16],inactive
OC1CCCCC1,outcome,[1],inactive
same,outcome,[2],inactive
same,outcome,[3],inactive
same,outcome,[4],inactive
same,outcome,[5],inactive
same,outcome,[6],inactive
same,outcome,[17],inactive
same,outcome,[7],inactive
same,outcome,[20],inactive
same,outcome,[8],inactive
same,outcome,[9],inactive
same,outcome,[10],inactive
same,outcome,[18],inactive
same,outcome,[11],inactive
same,outcome,[12],inactive
same,outcome,[13],inactive
same,outcome,[14],inactive
same,outcome,[15],inactive
same,outcome,[16],inactive
CN1CCC[C@H]1c1cccnc1,outcome,[1],inactive
same,outcome,[3],inactive
same,outcome,[4],inactive
same,outcome,[5],inactive
same,outcome,[17],inactive
same,outcome,[20],inactive
same,outcome,[8],inactive
same,outcome,[9],inactive
same,outcome,[10],inactive
same,outcome,[11],inactive
same,outcome,[12],inactive
same,outcome,[13],inactive
same,outcome,[14],inactive
same,outcome,[15],inactive
same,outcome,[16],inactive
Cc1cc(CCN2CCN(c3nsc4ccccc34)CC2)cc2c1NC(=O)CC2(C)C,outcome,[1],inactive
same,outcome,[19],inactive
same,outcome,[2],inactive
same,AC50,[3],8.79 µM (active)
same,outcome,[4],inactive
same,outcome,[5],inactive
same,outcome,[6],inactive
same,outcome,[7],inactive
same,AC50,[8],6.35 µM (active)
same,outcome,[9],inactive
same,AC50,[10],1.16 µM (active)
same,AC50,[11],6.32 µM (active)
same,outcome,[12],inactive
same,AC50,[13],14.7 µM (active)
same,outcome,[14],inactive
same,outcome,[15],inactive
same,outcome,[16],inactive
